# According to PubChem BioAssay (NCATS):
# Records with an inconclusive call do not appear. Calls of active or inactive are those of the source. Calls come from the whole dose curve; as a rule, active = well fitted curve in the direction sought with a large enough effect; inconclusive = small, poorly fitted or top-dose-only effect, or another doubt; inactive = no such curve, though single readings can be large; an effect the other way counts as inactive or inconclusive.
# Assay: qHTS of pediatric cancer cell lines to identify multiple opportunities for drug repurposing: Primary screen for control Hh wild type fibroblast cells (AID 1347106);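 note: a drop in luminescence marks cytotoxicity and a rise apparent proliferation; nearly all actives have a fitted effect of over 55% in size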
# Conditions: Hh wild-type fibroblast viability, CellTiter-Glo luminescence, 48 h; series mostly up to 46 µM; activity change, negative = cytotoxic: at the top concentration
# Summary of the method: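 Viability after 48 h compound treatment at 37C, 500-1,000 cells/well, read as ATP luminescence with CellTiter-Glo. Primary screens used 11-point (MIPE, 0.78 nM-46 µM) or 8-point (NPC, 0.59 nM-46 µM) final concentrations; follow-up screens used 11-point dilutions.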
# % is set by controls: 0 for no effect and ±100 for the full control effect.
row,SMILES,"activity change, negative = cytotoxic"
1,CN=C(NC#N)NCCSCc1csc(N=C(N)N)n1,11% (inactive)
2,CCN(CC)C(=O)N1CCN(C)CC1,10.1% (inactive)
3,Cc1c(N(C)CS(=O)(=O)O)c(=O)n(-c2ccccc2)n1C,7.76% (inactive)
4,CC1=C(C(=O)O)N2C(=O)[C@@H](NC(=O)[C@H](N)c3ccc(O)cc3)[C@H]2SC1,2.81% (inactive)
5,COc1c2occc2c(OC)c2c(=O)cc(C)oc12,-10.3% (inactive)
6,O=c1ccc2ccccc2o1,0.429% (inactive)
7,NC(CS)C(=O)O (configuration not stated),8.57% (inactive)
8,CCOC(=O)OC(C)OC1=C(C(=O)Nc2ccccn2)N(C)S(=O)(=O)c2ccccc21 (configuration not stated),16.7% (inactive)
9,NC(=O)c1cc[n+](CC2=C(C(=O)[O-])N3C(=O)[C@@H](NC(=O)Cc4cccs4)[C@H]3SC2)cc1,-1.24% (inactive)
10,COc1cccc(OC)c1C(=O)N[C@@H]1C(=O)N2[C@@H]1SC(C)(C)[C@@H]2C(=O)O,-0.216% (inactive)
11,CN1CCC(=C2c3ccccc3Sc3ccccc32)CC1,-5.64% (inactive)
12,Nc1ccc(/C=C/c2ccc(N)cc2S(=O)(=O)O)c(S(=O)(=O)O)c1,-3.6% [at 0.597 µM] (inactive)
13,OCc1ccccc1O,6.85% (inactive)
14,CCN1CCC[C@H]1CNC(=O)c1c(OC)ccc(Br)c1OC,6.51% (inactive)
15,CN1C(CCl)Nc2cc(Cl)c(S(N)(=O)=O)cc2S1(=O)=O (configuration not stated),2.18% (inactive)
16,Clc1ccc2c(c1)CCc1cccnc1C2=C1CCNCC1,-27.1% (inactive)
17,O=S1(=O)c2cccc3cccc(c23)N1CCCN1CCN(c2ccc(F)cc2)CC1,7.52% (inactive)
18,COC(=O)CCc1ccc(OCC(O)CNC(C)C)cc1 (configuration not stated),-3.6% (inactive)

row,SMILES,"activity change, negative = cytotoxic"
1,COc1cc(C(=S)N2CCOCC2)cc(OC)c1OC,7.4% (inactive)
2,Cc1c(F)c(N2CCNC(C)C2)cc2c1c(=O)c(C(=O)O)cn2C1CC1 (configuration not stated),8.2% (inactive)
3,CCCCOc1ccc(OCCCN2CCOCC2)cc1,-3.34% (inactive)
4,CCOc1ccc(NC(=O)CC(C)O)cc1 (configuration not stated),7.13% (inactive)
5,CC[N+](CC)(CCNC(=O)C(=O)NCC[N+](CC)(CC)Cc1ccccc1Cl)Cc1ccccc1Cl,13% (inactive)
6,NCCc1ccn[nH]1,7.37% (inactive)
7,O=c1[nH]c(=O)n([C@H]2CCCO2)cc1F,-2.4% (inactive)
8,CCCCN1CCCC1C(=O)Nc1c(C)cc(C)cc1C (configuration not stated),-5.3% (inactive)
9,CCN(CCCCOC(=O)c1ccc(OC)c(OC)c1)C(C)Cc1ccc(OC)cc1 (configuration not stated),12.1% (inactive)
10,CC(C)N=C(N)/N=C(\N)Nc1ccc(Cl)cc1,-0.812% (inactive)
11,O=C(OCCOCCO)c1ccccc1Nc1cccc(C(F)(F)F)c1,-7.26% (inactive)
12,CC1(C)O[C@@H]2[C@@H](CO[C@@]3(COS(N)(=O)=O)OC(C)(C)O[C@@H]23)O1,5.06% (inactive)
13,CN1CCC[C@@H]1c1cccnc1,-6% (inactive)
14,Cc1onc(-c2c(Cl)cccc2Cl)c1C(=O)N[C@@H]1C(=O)N2[C@@H]1SC(C)(C)[C@@H]2C(=O)O,3.19% (inactive)
15,Cc1cc2c(cc1CC(=O)c1sccc1S(=O)(=O)Nc1onc(C)c1Cl)OCO2,-0.924% (inactive)
16,Cc1cc(=O)n(-c2ccccc2)n1C,8.44% (inactive)
17,CC(Cc1ccccc1)(NC(=O)CN)c1ccccc1 (configuration not stated),-4.98% (inactive)
18,CCN(CCCc1ccccc1)CCCc1ccccc1,-4.46% (inactive)

# Assay: qHTS of pediatric cancer cell lines to identify multiple opportunities for drug repurposing: Primary screen for Rh30 cells (AID 1347107); note: nearly all actives have a fitted effect of over 75% in size
# Conditions: Rh30 rhabdomyosarcoma viability, CellTiter-Glo luminescence, 48 h; series mostly up to 46 µM; activity change, negative = cytotoxic: at the top concentration
# Summary of the method: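 Cells (500-1,000/well) rested 5 h, then received compounds for 48 h; metabolically active cells were measured by CellTiter-Glo luminescence. Final concentrations spanned up to 46 µM (MIPE, 11-point) or 0.59 nM-46 µM (NPC, 8-point) in primary screens, 11-point in follow-ups.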
row,SMILES,"activity change, negative = cytotoxic"
1,CN=C(NC#N)NCCSCc1csc(N=C(N)N)n1,23% (inactive)
2,CCN(CC)C(=O)N1CCN(C)CC1,18.3% (inactive)
3,Cc1c(N(C)CS(=O)(=O)O)c(=O)n(-c2ccccc2)n1C,16.6% (inactive)
4,CC1=C(C(=O)O)N2C(=O)[C@@H](NC(=O)[C@H](N)c3ccc(O)cc3)[C@H]2SC1,6.61% (inactive)
5,COc1c2occc2c(OC)c2c(=O)cc(C)oc12,28.7% (inactive)
6,O=c1ccc2ccccc2o1,26.2% (inactive)
7,NC(CS)C(=O)O (configuration not stated),24.3% (inactive)
8,CCOC(=O)OC(C)OC1=C(C(=O)Nc2ccccn2)N(C)S(=O)(=O)c2ccccc21 (configuration not stated),13.8% (inactive)
9,NC(=O)c1cc[n+](CC2=C(C(=O)[O-])N3C(=O)[C@@H](NC(=O)Cc4cccs4)[C@H]3SC2)cc1,20.6% (inactive)
10,COc1cccc(OC)c1C(=O)N[C@@H]1C(=O)N2[C@@H]1SC(C)(C)[C@@H]2C(=O)O,24.3% (inactive)
11,CN1CCC(=C2c3ccccc3Sc3ccccc32)CC1,10.7% (inactive)
12,Nc1ccc(/C=C/c2ccc(N)cc2S(=O)(=O)O)c(S(=O)(=O)O)c1,24.6% [at 0.597 µM] (inactive)
13,OCc1ccccc1O,20% (inactive)
14,CCN1CCC[C@H]1CNC(=O)c1c(OC)ccc(Br)c1OC,12.5% (inactive)
15,CN1C(CCl)Nc2cc(Cl)c(S(N)(=O)=O)cc2S1(=O)=O (configuration not stated),16.1% (inactive)
16,Clc1ccc2c(c1)CCc1cccnc1C2=C1CCNCC1,3.76% (inactive)
17,O=S1(=O)c2cccc3cccc(c23)N1CCCN1CCN(c2ccc(F)cc2)CC1,-1.36% (inactive)
18,COC(=O)CCc1ccc(OCC(O)CNC(C)C)cc1 (configuration not stated),12.5% (inactive)

row,SMILES,"activity change, negative = cytotoxic"
1,COc1cc(C(=S)N2CCOCC2)cc(OC)c1OC,10.5% (inactive)
2,Cc1c(F)c(N2CCNC(C)C2)cc2c1c(=O)c(C(=O)O)cn2C1CC1 (configuration not stated),15.4% (inactive)
3,CCCCOc1ccc(OCCCN2CCOCC2)cc1,18.9% (inactive)
4,CCOc1ccc(NC(=O)CC(C)O)cc1 (configuration not stated),0.619% (inactive)
5,CC[N+](CC)(CCNC(=O)C(=O)NCC[N+](CC)(CC)Cc1ccccc1Cl)Cc1ccccc1Cl,4.68% (inactive)
6,NCCc1ccn[nH]1,21.8% (inactive)
7,O=c1[nH]c(=O)n([C@H]2CCCO2)cc1F,6.16% (inactive)
8,CCCCN1CCCC1C(=O)Nc1c(C)cc(C)cc1C (configuration not stated),27% (inactive)
9,CCN(CCCCOC(=O)c1ccc(OC)c(OC)c1)C(C)Cc1ccc(OC)cc1 (configuration not stated),13.4% (inactive)
10,CC(C)N=C(N)/N=C(\N)Nc1ccc(Cl)cc1,5.4% (inactive)
11,O=C(OCCOCCO)c1ccccc1Nc1cccc(C(F)(F)F)c1,4.52% (inactive)
12,CC1(C)O[C@@H]2[C@@H](CO[C@@]3(COS(N)(=O)=O)OC(C)(C)O[C@@H]23)O1,30.7% (inactive)
13,CN1CCC[C@@H]1c1cccnc1,8.7% (inactive)
14,Cc1onc(-c2c(Cl)cccc2Cl)c1C(=O)N[C@@H]1C(=O)N2[C@@H]1SC(C)(C)[C@@H]2C(=O)O,17% (inactive)
15,Cc1cc2c(cc1CC(=O)c1sccc1S(=O)(=O)Nc1onc(C)c1Cl)OCO2,15.1% (inactive)
16,Cc1cc(=O)n(-c2ccccc2)n1C,16.7% (inactive)
17,CC(Cc1ccccc1)(NC(=O)CN)c1ccccc1 (configuration not stated),21.3% (inactive)
18,CCN(CCCc1ccccc1)CCCc1ccccc1,20.3% (inactive)
